Here are results for 27 molecules from PubChem BioAssay (Tox21).

Experiment [1] can be described thus: Caspase-3/7 induction in HepG2 cells by small molecules, qHTS assay (AID 1346978). Further: nearly all actives have a fitted effect of over 15% in size. Further: potency means the concentration at half of the fitted maximal effect. A digest of the protocol:
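Wild-type HepG2 cells, 2,000/well, settled 5 hr at 37 C and 5% CO2, then compound-treated for 17 hr; caspase-3/7 activity read by luminescent Caspase-Glo 3/7 after 30 min at room temperature.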

A short description of experiment [2]: Caspase-3/7 induction in CHO-K1 cells by small molecules, qHTS cell viability counter screen (AID 1346979). Further: nearly all actives have a fitted effect of over 35% in size. Further: potency means the concentration at half of the fitted maximal effect. An outline of the steps: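 In the same wells as the caspase read, viability of compound-treated wild-type CHO-K1 cells was assessed using CellTiter-Fluor, added after 16hr at 37C and measured by fluorescence following 1hr further incubation.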
In general terms: qHTS replaces the single test concentration by a dilution series.

Experiment [3] is described as follows: Caspase-3/7 induction in CHO-K1 cells by small molecules, qHTS assay (AID 1346980). Further: nearly all actives have a fitted effect of over 15% in size. Further: potency means the concentration at half of the fitted maximal effect. A digest of the protocol:
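Wild-type CHO-K1 cells exposed to compounds for 17hr at 37 C, 5% CO2. Caspase-3/7 activity then measured by Caspase-Glo 3/7 luminescence after 30min at room temperature.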

Experiment [4] can be described thus: Caspase-3/7 induction in HepG2 cells by small molecules, qHTS cell viability counter screen (AID 1346981). Further: nearly all actives have a fitted effect of over 30% in size. Further: potency means the concentration at half of the fitted maximal effect. A digest of the protocol: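 Treatment of HepG2 cells with DMSO-delivered compounds ran 16 hr at 37 C following a 5-hr pre-incubation of 2,000 cells/well. CellTiter-Fluor fluorescence, read after 1 hr, served as the viability measure in a qHTS format.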
For experiment [5], the target named is Nuclear receptor subfamily 1 group I member 2 (Homo sapiens) (UniProt O75469). The experiment is described as follows: Human pregnane X receptor (PXR) small molecule agonists, qHTS assay (AID 1346982). Further: nearly all actives have a fitted effect of over 35% in size. Further: potency means the concentration at half of the fitted maximal effect. A digest of the protocol: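 Stable HepG2 line reporting PXR-mediated CYP3A4 expression via luciferase. Treatment: 24 hr with compounds in DMSO at 37 C. Detection: ONE-Glo luminescence.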

For experiment [6], the target named is Acetylcholinesterase (Homo sapiens) (UniProt P22303). The experiment is described as follows: Acetylcholinesterase (AChE) small molecule antagonists: colormetric cell-based qHTS assay (AID 1347395; calls by dose curve; further: nearly all actives have a fitted effect of over 30% in size; further: potency means the concentration at half of the fitted maximal effect). A digest of the protocol: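 Endogenous AChE of human neuroblastoma SH-SY5Y cells was measured with an Ellman-type DTNB/acetylthiocholine mix. Compound pretreatment lasted 30 min at 37 C; substrate reaction ran 90 min at 37 C.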

Experiment [7] shares this target. The experiment is described as follows: Acetylcholinesterase (AChE) small molecule antagonists: enzyme-based qHTS assay (AID 1347397; calls by dose curve; further: nearly all actives have a fitted effect of over 55% in size; further: potency means the concentration at half of the fitted maximal effect). The note with it: Potency: AChE enzyme activity inhibition. An outline of the steps:
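Colorimetric DTNB read-out of thiocholine released from acetylthiocholine by recombinant human AChE (50 mU/mL as dispensed). Compounds were preincubated 30 min at RT before substrate/DTNB addition, with a 10 min RT reaction.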

In experiment [8] the target is Nuclear receptor subfamily 1 group I member 2 (Rattus norvegicus) (UniProt Q9R1A7). The experiment is described as follows: Rat pregnane X receptor (rPXR) activation by small molecules, qHTS assay (AID 1346983). Further: nearly all actives have a fitted effect of over 20% in size. As to conditions: rPXR luciferase reporter cells, One-Glo luminescence, 24 h; max activation: active compounds read high. A digest of the protocol: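 Cell-based rPXR activation assay: rPXR cells, 2,000 per well, rested 5hr at 37 C, then exposed to compounds in DMSO for 24 hr at 37 C. Luciferase activity read by One-Glo luminescence after 30 min at room temperature.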

For experiment [9], the target named is Nuclear receptor subfamily 1 group I member 2 (Homo sapiens) (UniProt O75469). The experiment is described as follows: CYP3A4 induction through human pregnane X receptor (PXR) by small molecules, qHTS assay (AID 1346984). Further: nearly all actives have a fitted effect of over 40% in size. Further: potency means the concentration at half of the fitted maximal effect. A digest of the protocol:
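After 24 h at 37C with compound, DPX-2 cells (HepG2, co-transfected PXR response element and CYP3A4 promoter-luciferase) got 3uM final P450-Glo Luciferin-IPA for 3 h; One-Glo luminescence followed.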

Experiment [10] shares this target. The experiment is described as follows: Human pregnane X receptor (PXR) activation by small molecules, qHTS assay (AID 1346985). Further: nearly all actives have a fitted effect of over 40% in size. Further: potency means the concentration at half of the fitted maximal effect. A digest of the protocol:
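DPX-2 cells (HepG2 co-transfected with a PXR response element and a CYP3A4-promoter luciferase construct) were seeded at 2,000 per well, rested 5 hr at 37C, then exposed to DMSO-dissolved compounds for 24 hr. Activation was read as luciferase luminescence.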

Unmarked numbers belong to inactive results. Inconclusive results are not listed. Calls of active or inactive are those of the source. Unless noted, the call rests on the fitted dose curve; in most records, active means well fitted curve in the direction sought with a large enough effect in the repeat runs; inconclusive means weak or mixed curves; inactive means no such curve, though single readings can be large; an effect the other way counts as inactive or inconclusive.
On the % scale 0 is the no-effect control and ±100 the full control effect.

Sequence of Nuclear receptor subfamily 1 group I member 2 (Rattus norvegicus) (Q9R1A7 whole entry, looked up): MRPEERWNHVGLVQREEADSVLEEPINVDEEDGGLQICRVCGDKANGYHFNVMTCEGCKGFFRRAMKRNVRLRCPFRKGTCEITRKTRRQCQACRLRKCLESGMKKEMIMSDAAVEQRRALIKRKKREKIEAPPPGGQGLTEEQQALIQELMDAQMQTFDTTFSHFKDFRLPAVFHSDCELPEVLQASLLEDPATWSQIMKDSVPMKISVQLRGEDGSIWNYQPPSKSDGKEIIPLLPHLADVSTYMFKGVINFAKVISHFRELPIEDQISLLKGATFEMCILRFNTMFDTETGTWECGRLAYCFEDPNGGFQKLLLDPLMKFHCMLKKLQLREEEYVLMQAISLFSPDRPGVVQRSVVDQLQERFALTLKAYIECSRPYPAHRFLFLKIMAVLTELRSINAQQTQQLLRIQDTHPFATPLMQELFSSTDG
Sequence of Nuclear receptor subfamily 1 group I member 2 (Homo sapiens) (O75469 whole entry, looked up): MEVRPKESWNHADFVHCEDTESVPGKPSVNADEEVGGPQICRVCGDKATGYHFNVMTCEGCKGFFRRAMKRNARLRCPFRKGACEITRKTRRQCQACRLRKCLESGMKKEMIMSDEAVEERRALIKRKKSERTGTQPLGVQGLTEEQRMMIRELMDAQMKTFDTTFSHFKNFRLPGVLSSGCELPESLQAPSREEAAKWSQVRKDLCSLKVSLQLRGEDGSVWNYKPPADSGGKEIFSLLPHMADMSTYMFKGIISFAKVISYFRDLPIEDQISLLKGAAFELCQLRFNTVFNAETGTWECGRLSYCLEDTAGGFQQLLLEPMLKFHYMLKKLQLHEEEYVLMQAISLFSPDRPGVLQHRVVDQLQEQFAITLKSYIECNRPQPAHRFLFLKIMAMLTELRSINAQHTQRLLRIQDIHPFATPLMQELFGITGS
Sequence of Acetylcholinesterase (Homo sapiens) (P22303 whole entry, looked up): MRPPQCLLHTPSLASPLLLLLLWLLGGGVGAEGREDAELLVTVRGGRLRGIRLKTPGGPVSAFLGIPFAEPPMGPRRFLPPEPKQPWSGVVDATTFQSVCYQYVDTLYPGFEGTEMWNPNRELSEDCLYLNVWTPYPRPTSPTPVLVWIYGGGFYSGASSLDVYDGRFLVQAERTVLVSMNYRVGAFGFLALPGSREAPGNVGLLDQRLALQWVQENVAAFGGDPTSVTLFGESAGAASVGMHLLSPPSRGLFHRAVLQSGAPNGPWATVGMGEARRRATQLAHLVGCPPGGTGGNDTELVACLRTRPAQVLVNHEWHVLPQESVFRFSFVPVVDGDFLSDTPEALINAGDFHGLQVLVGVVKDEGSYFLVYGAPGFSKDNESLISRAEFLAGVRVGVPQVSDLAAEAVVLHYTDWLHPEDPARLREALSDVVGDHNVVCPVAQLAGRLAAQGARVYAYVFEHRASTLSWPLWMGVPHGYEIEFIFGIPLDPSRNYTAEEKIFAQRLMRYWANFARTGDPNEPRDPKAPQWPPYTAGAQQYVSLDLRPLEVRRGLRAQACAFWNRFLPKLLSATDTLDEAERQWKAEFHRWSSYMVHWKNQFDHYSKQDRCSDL

On to `O=C(CCN1CC1)OCC(CO)(COC(=O)CCN1CC1)COC(=O)CCN1CC1`, for which the Potency result in experiment [1], in experiment [2], in [3], in experiment [4], in experiment [5] and in [6] was “inactive” throughout. For the same molecule, the Potency result in [7] was “inactive”.

For `CCc1cc2c(s1)-n1c(C)nnc1CN=C2c1ccccc1Cl`, the Potency entry in [1], in experiment [2], in experiment [3], in experiment [4], in [6] and in [7] was “inactive” each time.

For `O=[N+]([O-])c1ccc(CBr)cc1`, the Potency entry in experiment [1], in experiment [2], in experiment [3], in experiment [4], in [5] and in experiment [6] was “inactive” throughout. For the same molecule, the Potency result in [7] was “inactive”.

In the case of `CNCC(=O)c1ccc(O)c(O)c1`, the Potency result in [1], in experiment [2], in experiment [3], in experiment [5], in experiment [6] and in [7] was “inactive” in each case.

Turning to `Clc1ccccc1N1CCNCC1`, the Potency entry in experiment [1], in [2], in experiment [3], in experiment [5], in [6] and in [7] was “inactive” throughout.

For the molecule `O=C1CN2CCOC2(c2ccccc2Cl)c2cc(Cl)ccc2N1` (configuration not stated), the Potency result in [1], in experiment [2], in experiment [3], in experiment [4], in experiment [6] and in [7] was “inactive” throughout.

Consider `CCC1(c2ccccc2)C(=O)NC(=O)NC1=O`, for which the Potency entry in [1], in experiment [2], in experiment [3], in experiment [5], in experiment [9] and in [10] was “inactive” each time. The Potency entry in experiment [6] and in [7] was “inactive” each time. In addition, the max activation in [8] is -0.894%.

Turning to `O=C(O)c1ccc2[nH]cc(CCCCN3CC=C(c4ccccc4)CC3)c2c1`, the Potency result in experiment [1], in [2], in experiment [3], in [5], in experiment [9] and in [10] was “inactive” each time. The Potency entry in [6] and in [7] was “inactive” in each case. The max activation in experiment [8] is -0.864%.

In the case of `CCNc1nc(NC(C)C)nc(OC)n1`, the Potency result in experiment [1], in [2], in experiment [3], in experiment [6] and in experiment [7] was “inactive” each time. Besides, the Potency in [5] was 27.3 µM (active).

Consider `COP(N)(=S)Oc1ccccc1C(=O)OC(C)C` (configuration not stated), for which the Potency result in experiment [1], in experiment [2], in experiment [3], in experiment [4] and in [7] was “inactive” in each case.

Turning to `CCN(CC)CCOC(=O)C(C)(c1ccccc1)c1ccccc1`, the Potency result in experiment [1], in [2], in [3], in experiment [6] and in experiment [7] was “inactive” each time. Further, the results for the Potency in [5], in experiment [9] and in [10] were 13.3 µM (active), 7.94 µM (active) and 8.91 µM (active), respectively. The max activation in experiment [8] was 7.07%.

Regarding `c1cc2c(c(N3CCNCC3)c1)OCCO2`, the Potency result in [1], in experiment [2], in experiment [3], in experiment [5], in [9] and in experiment [10] was “inactive” throughout. The Potency entry in experiment [6] and in [7] was “inactive” throughout. In addition, the max activation in experiment [8] is 6.77%.

`Nc1c(Br)cc([N+](=O)[O-])cc1[N+](=O)[O-]`: the Potency entry in [1], in [3] and in [7] was “inactive” each time. The Potency in experiment [2] was 55.1 µM (active); in [5], 55.1 µM (active); in [6], 36 µM (active).

Take `OCCBr`: the Potency entry in experiment [1], in [2], in experiment [3], in experiment [5], in experiment [6] and in [7] was “inactive” each time.

For the molecule `CCC(C)(C)c1cc(-n2nc3ccccc3n2)c(O)c(C(C)(C)CC)c1`, the Potency entry in [1], in experiment [2], in experiment [3], in experiment [6] and in [7] was “inactive” throughout. Moreover, in [5], the Potency was 69.6 µM (active).

In the case of `CC(C1CC1)C(O)(Cn1cncn1)c1ccc(Cl)cc1` (configuration not stated), the Potency result in experiment [1], in [2], in [3], in experiment [6] and in experiment [7] was “inactive” throughout. Besides, the Potency in experiment [5] was 27.1 µM (active).

For the molecule `NC(=O)O`, the Potency result in [1], in experiment [2], in [3], in experiment [5], in experiment [6] and in experiment [7] was “inactive” in each case.

As for `O=[N+]([O-])c1cc(Cl)c(Cl)c(Cl)c1`, the Potency result in experiment [1], in experiment [2], in experiment [3], in [5], in experiment [6] and in experiment [7] was “inactive” throughout.

On to `COc1cccc2c1cc([N+](=O)[O-])c1c(C(=O)O)cc3c(c12)OCO3`, for which the Potency in experiment [1] was 9.69 µM (active); in [2], 21.7 µM (active); in experiment [3], 9.69 µM (active); in experiment [4], 27.3 µM (active). Further, the Potency result in experiment [6] and in experiment [7] was “inactive” throughout.

On to `C=C(C)CN(CC)c1c([N+](=O)[O-])cc(C(F)(F)F)cc1[N+](=O)[O-]`, for which the Potency result in experiment [1], in experiment [2], in experiment [3], in experiment [6] and in experiment [7] was “inactive” throughout. For the same molecule, the Potency in [5] was 27.3 µM (active).

Regarding `Cc1ccccc1CO[C@@H]1C[C@@]2(C(C)C)CC[C@]1(C)O2`, the Potency entry in [1], in experiment [2], in [3], in [5], in [6] and in [7] was “inactive” each time.

For `CCN(CC)C(=O)[C@@H]1C=C2c3cccc4[nH]cc(c34)C[C@H]2N(C)C1`, the Potency entry in experiment [1] and in experiment [3] was “inactive” in each case. Moreover, the Potency is 89.8 µM (active) in [2], 80 µM (active) in experiment [5], 73.8 µM (active) in experiment [6] and 104 µM (active) in experiment [7].

Regarding `Cc1ncc2n1-c1ccc(Cl)cc1C(c1ccccc1F)=NC2`, the Potency entry in experiment [1], in experiment [2], in [3], in [9], in [6] and in experiment [7] was “inactive” each time. Moreover, the Potency in experiment [5] was 33.5 µM (active). Also, the max activation in [8] is 11.3%.

Regarding `c1cc[c]([Hg][c]2ccccc2)cc1`, the Potency result in experiment [1], in [3], in experiment [6] and in [7] was “inactive” in each case. Besides, the Potency in experiment [2] is 68.6 µM (active); in [5], 10.9 µM (active).

On to `CC(COc1ccc(Oc2ccccc2)cc1)Oc1ccccn1` (configuration not stated), for which the Potency entry in experiment [1], in [2], in [3], in experiment [6] and in experiment [7] was “inactive” each time. The Potency in experiment [5] was 17.2 µM (active).

Regarding `CCOP(=S)(Oc1cnc(C(C)(C)C)nc1)OC(C)C` (configuration not stated), the Potency result in [1], in experiment [2] and in experiment [3] was “inactive” in each case. In addition, the values for the Potency in experiment [5], in [6] and in [7] were 24.3 µM (active), 39.9 µM (active) and 63.3 µM (active), respectively.

Regarding `O=NN1CCCCC1`, the Potency entry in [1], in experiment [2], in experiment [3], in [5], in experiment [6] and in experiment [7] was “inactive” in each case.
